# Most compounds without a hit are left out; they make up all but 1.4% or so of the library.
# hERG WT inh: qHTS for Inhibitors of KCHN2 3.1: Wildtype qHTS; Voltage-gated inwardly rectifying potassium channel KCNH2 (Homo sapiens), Q12809; U2OS, BacMam KCNH2, thallium flux FluxOr; stronger effect = lower value; activity change, % at 1.84 µM; 340,000 compounds, 0.37% hits; AID 720551, 2013;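 active means maximum activity change below -70%; inconclusive means maximum activity change between -70% and -50%; inactive means maximum activity change above -50%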; further: on the % scale 0 is the no-effect control and ±100 the full control effect
#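 U2OS cells were transduced with wild-type KCNH2 virus (2.03 x 10^8 / mL) for 4 h at room temperature, then cultured overnight at 37 C. Thallium flux was read with FluxOr dye. Rate constants were normalized to DMSO controls.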
# EPAC1 ag: qHTS for Agonist of cAMP-regulated guanine nucleotide exchange factor 3 (EPAC1): primary screen; Rap guanine nucleotide exchange factor 3 (Homo sapiens), O95398; EPAC1 agonist qHTS, biochemical assay; response scale: 100% = response to 6.5 mM cAMP; Potency, µM (top dose mostly 154 µM), for the others: at the top dose activation, most hits filed as activators; 360,000 compounds, 0.073% hits; further: potency means the concentration at half of the fitted maximal effect; nearly all actives have a fitted effect of over 60% in size
#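 Nucleotide exchange by EPAC1 (100 nM) on Rap1B–BODIPY-GDP (250 nM) in the presence of 50 uM GDP is tracked fluorescently at 480/540 nm over 30 min. Signals are normalized to a 6.5 mM cAMP control.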
# KCNH2 3.1 inh: qHTS for Inhibitors of KCHN2 3.1: Mutant qHTS. U2OS KCNH2 3.1, thallium flux FluxOr; stronger effect = lower value. activity change, % (tested at about 1.8 µM). Potassium voltage-gated channel subfamily H member 2, brain isoform KCNH2 3.1 (human). 340,000 compounds, 0.95% hits;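 active means maximum activity change below -70%; inconclusive means maximum activity change from -70% to -50%; inactive means maximum activity change above -50%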;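 further: thallium influx rate constant from kinetic fluorescence after stimulation buffer; on the % scale 0 is the no-effect control and ±100 the full control effect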
#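 Channel expression came from 3.1 mutant virus (1.77 x 10^8 /mL) applied to suspended U2OS cells for 4 h. Flux was tracked with FluxOr dye plus Red40 quencher, and kinetic rate constants normalized to controls.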
# EPAC2 ag: qHTS for Agonist of cAMP-regulated guanine nucleotide exchange factor 4 (EPAC2): primary screen | Potency, µM (doses to about 154 µM), without a hit: at the highest dose activation, hits mostly activators | AID 720711, 2013 | EPAC2 activation, biochemical qHTS; response scale: 100% = 6.5 mM cAMP response | 360,000 compounds, 0.079% hits; further: potency means the concentration at half of the fitted maximal effect; nearly all actives have a fitted effect of over 50% in size
#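 Setup: EPAC2 100 nM, labeled Rap1B complex 250 nM, free GDP 50 uM. Compound titrations pinned in, brief spin, 5 min room temperature incubation. Kinetic fluorescence read over 30 min, normalized to 6.5 mM cAMP.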
# EPAC2 antag: qHTS for Antagonist of cAMP-regulated guanine nucleotide exchange factor 2 (EPAC2): primary screen | EPAC2 GEF exchange of Rap1B-BODIPY-GDP, fluorescence | Potency, µM (titrated, usually from 114 µM), inactives show at the highest dose activity, negative = inhibition, actives largely listed as inhibitors | 360,000 compounds, 0.18% hits | AID 720708, 2013; further: potency means the concentration at half of the fitted maximal effect; on the % scale 0 is the no-effect control and ±100 the full control effect; nearly all actives have a fitted effect of over 45% in size
# EPAC1 antag: qHTS for Antagonist of cAMP-regulated guanine nucleotide exchange factor 3 (EPAC1): primary screen | Rap guanine nucleotide exchange factor 3 (Homo sapiens), O95398 | EPAC1 GEF assay, Rap1b-BODIPY-GDP exchange fluorescence | Potency, µM (series often up to 115 µM), for the others: at the highest dose activity change, negative = inhibition, hits mostly inhibitors | 360,000 compounds, 0.14% hits;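 further: potency means the concentration at half of the fitted maximal effect; plate controls were vehicle for no effect and positive control for full effect; nearly all actives have a fitted effect of over 50% in size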
# Starred values were filed as active, the others as inactive; i = inactive; ? = inconclusive. Unless noted, the call rests on the fitted dose curve; in most records, active means well fitted curve in the direction sought with a large enough effect; inconclusive means small, poorly fitted or top-dose-only effect, or another doubt; inactive means no such curve, though single readings can be large; an effect the other way counts as inactive or inconclusive.
SMILES,hERG WT inh,EPAC1 ag,KCNH2 3.1 inh,EPAC2 ag,EPAC2 antag,EPAC1 antag
N=c1n(CC(=O)c2ccc([N+](=O)[O-])cc2)c2ccccc2n1Cc1ccc(Cl)cc1,0.1,13.0%,7.1,-3.5%,0.5%,-14.4%
COC(=O)c1cccc(NC(=O)/C=C/c2ccc([N+](=O)[O-])cc2)c1,-3.4,-4.3%,-3.5,-2.0%,9.1%,-4.1%
Cn1c(N)c(C(=O)CSc2nnc(-c3c[nH]c4ccccc34)n2C2CC2)c(=O)[nH]c1=O,-0.3,9.6%,-3.0,63.1µM*,50.1µM*,?
O=c1c2cc(NC(=S)NCCCN3CCC(Cc4ccccc4)CC3)ccc2nc2n1CCCCC2,-28.7,-10.5%,-72.2*,-2.4%,13.4%,0.5%
O=C(CSc1nnnn1-c1ccccc1)Nc1ncc(Cc2ccccc2Cl)s1,-2.1,12.3%,-23.5,2.0%,1.2%,-13.3%
Cc1cn(C2CCCCO2)c(=O)[nH]c1=O (stereo not given),-1.5,-9.3%,21.0,6.2%,18.3%,3.6%
O=Cc1ccc(-c2cccs2)s1,-34.0,8.4%,-30.8,0.4%,-10.0%,-9.2%
COCCCNS(=O)(=O)c1ccc2c3c(cccc13)C(=O)S2,-131.6*,2.8%,-137.7*,-9.4%,-8.8%,-4.8%
COc1ccc(C(=O)N2CCCC(N3CCN(c4ccccc4F)CC3)C2)c(OC)n1 (stereo not given),-2.7,8.8%,2.7,4.6%,8.4%,-18.3%
CC(=O)c1ccc(NC(=O)C2(c3ccccc3)CCOCC2)cc1,0.3,-1.7%,-108.5*,3.7%,-1.9%,-2.0%
Cc1c(NC(=O)COc2cccc3c2OC(C)(C)C3)c(=O)n(-c2ccccc2)n1C,-0.9,18.7%,-107.1*,4.9%,-3.7%,-8.4%
Cc1ccc(N=Cc2sc(O)c3ccccc23)c(C)c1,2.7,5.1%,4.9,100µM*,219.6%,-9.4%
CN(CC(=O)NC(c1ccccc1)c1ccccc1)Cc1nc2ccccc2c(=O)[nH]1,-81.1*,-0.4%,?,7.9%,-8.4%,1.9%
O=S1(=O)CC2N=C(N(Cc3ccc(F)cc3Cl)c3ccccc3F)SC2C1 (stereo not given),-90.4*,-11.4%,-10.9,-18.2%,10.7%,-6.2%
O=C(Cc1cccs1)Nc1cccc(C(=O)Nc2ccco2)c1,-10.8,-5.0%,-70.1*,0.6%,1.3%,8.5%
CCOC(=O)/C(C#N)=C\c1ccc(N2CCN(C/C=C/c3ccccc3)CC2)cc1,-9.5,89.1µM*,-83.4*,50.1µM*,69.5%,44.3%
COCCN(C/C=C/c1ccccc1)C/C=C/c1ccccc1,29.4,1.6%,-78.6*,2.6%,-0.9%,-4.3%
CC1=C(C#N)C(C)(C)C(C#N)=C(C)N1,-4.3,-11.2%,16.8,1.6%,-3.6%,-3.7%
O=C(CSc1ccc(Cl)cc1)NC(=O)c1ccccc1,-8.2,-1.3%,-19.3,4.5%,-20.4%,-29.2%
C#CCOCCOCCOCCNc1nc(N2CCN(C(=O)CCCCCCCCCCNC(=O)[C@@H](CCSC)n3cc(CCO)nn3)CC2)nc(N2CCN(C(=O)CCCCCCCCCCNC(=O)[C@H]([C@@H](C)CC)n3cc(CCCCCN)nn3)CC2)n1,8.9,?,9.5,?,?,44.7µM*
CCCNc1ncnc2nc[nH]c12,-7.6,9.6%,8.4,6.3%,-4.4%,0.3%

# Screening data as filed in PubChem BioAssay.
